D1 antag: antagonists of human D1 dopamine receptor. P21728. HEK293 TREx D1 cells, calcium flux, dopamine EC80; stronger effect = lower value. actives 3.2% (n = 360,000). activity change, negative = inhibition, % at 10 µM. AID 504652; in the data active means activity change below about -30%
Target sequence (P21728 whole entry, looked up): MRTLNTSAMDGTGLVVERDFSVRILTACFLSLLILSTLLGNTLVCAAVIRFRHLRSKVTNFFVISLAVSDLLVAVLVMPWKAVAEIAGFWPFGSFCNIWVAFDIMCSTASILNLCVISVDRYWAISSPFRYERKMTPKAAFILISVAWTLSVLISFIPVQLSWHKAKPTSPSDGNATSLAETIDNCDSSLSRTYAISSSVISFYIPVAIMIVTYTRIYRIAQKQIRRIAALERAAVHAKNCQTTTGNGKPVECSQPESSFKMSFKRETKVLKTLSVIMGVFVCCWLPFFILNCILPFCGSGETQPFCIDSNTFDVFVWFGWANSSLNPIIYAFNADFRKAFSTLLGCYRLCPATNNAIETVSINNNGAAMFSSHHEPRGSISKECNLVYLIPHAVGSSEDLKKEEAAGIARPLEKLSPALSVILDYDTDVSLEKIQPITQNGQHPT
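Antagonism measured as reduced calcium response to an EC80 dopamine addition following 180 s compound pre-read; cells were inducible HEK293 Trex D1 plated overnight at 30 C, read kinetically at 1 cycle/sec.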
TRHR agonist: activates the human TRH receptor | P34981 | TRHR cells, calcium flux fluo-8, FDSS agonist mode | activation, % at 2 µM | actives 0.18% (n = 360,000)
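TRHR-expressing cells loaded with fluo-8 calcium dye; 23 nL library compound pin-transferred, kinetic FDSS fluorescence (Ex 480/Em 530) recorded about 180 s for agonist-induced calcium release, before a 10 nM TRH EC20 addition for potentiator mode.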
LDHA inh: blocks human lactate dehydrogenase A; P00338; purified LDHA, NADH/diaphorase-resazurin fluorescence; stronger effect = lower value; activity change, % (values are at about 110 or 230 µM); actives 0.15% (n = 480,000); AID 1347041; in the data active means activity change below about -30%
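LDH5 2 nM; NADH 0.06 mM, pyruvate 0.2 mM; 200 mM Tris pH 7.4, EDTA, Tween-20; 5 min RT. Detection: diaphorase 0.133 mg/mL + resazurin 37 µM, fluorescence ex540/em590 at 0 and 20 min; normalized to enzyme-free and DMSO wells.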
D1 agonist: agonists of human D1 dopamine receptor; AID 504660; P21728; HEK293 T-REx D1 cells, calcium flux, agonist mode; actives 1% (n = 360,000); activation, % at 2 µM
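Inducible HEK293 T-REx D1 cells, force-coupled to calcium signalling, were plated at 4000 cells/well with tetracycline and held overnight at 30 C. After no-wash calcium dye loading, compound-evoked calcium rise over 180 s flagged agonists.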
TRHR enhancer: allosterically enhances the human TRH receptor. TRHR cells, fluo-8 calcium fluorescence, EC20 TRH enhancement. actives 0.66% (n = 360,000). enhancement, % at 2 µM; in the data active means enhancement above about 30%
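TRHR-expressing cells loaded with fluo-8 calcium dye were read kinetically (ex 480/em 530) during compound addition, then stimulated with an EC20 of TRH (10 nM final). Enhancement of the Gq-mediated intracellular calcium response was scored.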
D1 PAM: enhances dopamine response at the human D1 receptor | HEK293 TREx D1 cells, calcium flux, dopamine EC20 potentiation | potentiation, % at 10 µM | AID 504651 | actives 0.036% (n = 360,000); in the data active means potentiation above about 30%
Hits are given with their value; – = inactive; · = no result shown. A selection: hits, their analogues and other compounds. The true share with any hit is near 3.6%. Unless noted, no stated cut-off is given here; in the data, active means activation above about 30%; inactive means the rest.

SMILES	D1 antag	TRHR agonist	LDHA inh	D1 agonist	TRHR enhancer	D1 PAM
CC(=O)c1cc(-c2ccccc2)n(CCC(=O)Nc2ccc(C(C)C)cc2)c1C	–	–	–	63.3	–	–
O=c1ccn(-c2cccc(C(F)(F)F)c2)nc1-c1ccn(-c2ccccc2)n1	-38	–	–	–	–	–
COc1ccc(OC)c(-n2cnc3cc(C(=O)NC4CC4)ccc3c2=O)c1	·	·	–	·	·	·
COc1ccccc1OCCSc1nc2ccccc2c(=O)[nH]1	-41.2	–	–	–	–	–
O=C(O)CNC(=O)c1ccccc1	-34.1	–	–	–	–	–
O=C(/C=C/c1ccc(Cl)cc1)c1cc(Cl)cc(Cl)c1O	·	·	–	·	·	·
CC1CCCCN1CCCNC(=O)c1cc(Sc2ccc(Cl)cc2)nc2ccccc12 (stereo not given)	–	–	–	–	–	–
Cc1cc(F)ccc1NC(=S)NCc1ccccc1	·	·	–	·	·	·
Cc1ccc(CSCC(=O)N(C)CC(=O)Nc2ccccc2Cl)cc1	-33.0	–	–	–	–	–
CCc1noc(C)c1C(=O)OCC(=O)c1c[nH]c2c(CC)cccc12	·	·	–	·	·	·
COc1ccc(NC(=O)C2Cc3ccccc3CN2S(=O)(=O)c2ccccc2)cc1OC (stereo not given)	-59.0	–	–	–	–	–
O=C(Nc1ccc(C(=O)Oc2ccccc2)c(O)c1)c1ccco1	-36	–	–	–	–	–
O=C(CCl)N1c2ccccc2S(=O)c2ccccc21	·	·	–	·	·	·
C#CCOc1c(Cl)cc(/C=N/O)cc1OC	-62	–	–	–	–	–
Cc1ccc(S(=O)(=O)Nc2ccc3c(c2)nc(CN2CCCC2)n3C)cc1	–	–	–	49	–	–
C=CCN1CCN(c2nc3c(c(=O)[nH]c(=O)n3C)n2Cc2ccc(Cl)cc2Cl)CC1	·	·	–	·	·	·
COc1cccc(C(=O)C2CCCN(C(=O)CCc3scnc3C)C2)c1 (stereo not given)	–	–	–	–	–	–
CCOC(=O)c1sc(NC(=O)c2ccccc2)cc1C	–	–	–	42.4	–	–
Cc1ccccc1OC(=O)c1cc(-c2ccc3c(c2)OCCO3)on1	-46	–	–	–	–	–
CCOC(=O)C1=C(C)NC(SCC(N)=O)=C(C#N)C1c1cccs1 (stereo not given)	–	–	–	–	–	–
CC(=O)N1CCc2c(sc(NC(=O)CSc3ccc(F)cc3)c2-c2nc3ccccc3s2)C1	·	–	–	–	–	–
CC(C)CC(=O)Nc1ccc(C(N)=O)c(Cl)c1	·	·	–	·	·	·
COc1ccc(C(=O)Nc2nc3ccc(S(C)(=O)=O)cc3s2)cc1	-39	–	–	–	–	–
Cc1ccccc1NC(=O)Cn1nc(-c2ccc(F)cc2)c2cnc3ccccc3c21	-37	–	–	–	–	–
Cc1scc(C(=O)NCC2CCCCC2)c1C	·	·	–	·	·	·
SMILES	D1 antag	TRHR agonist	LDHA inh	D1 agonist	TRHR enhancer	D1 PAM
O=C(CCc1ncc(-c2ccccc2F)o1)N1CCN(S(=O)(=O)c2ccc(F)cc2F)CC1	·	·	–	·	·	·
Cc1cccc(C(=O)Sc2ccc(Cl)cc2)c1	·	·	–	·	·	·
COc1ccc(OC)c(NC(=O)Cc2cnc(-n3cccc3)s2)c1	·	·	–	·	·	·
COc1ccc(N2CCN(C(=O)C3CCCN(S(=O)(=O)c4ccc5c(c4)CCCN5C(C)=O)C3)CC2)cc1 (stereo not given)	–	–	–	–	–	–
Cc1cccc(CNC(=O)C2CCC(=O)N(C3CCCC3)C2)c1 (stereo not given)	-45	–	–	–	–	–
CCN(Cc1ccccc1)C(=O)C(C)OC(=O)c1cc(S(=O)(=O)Nc2c(C)n(C)n(-c3ccccc3)c2=O)ccc1C (stereo not given)	-69	–	–	–	–	–
CCc1ccc(NCc2cc3cc4c(cc3n(CC(=O)Nc3ccccc3Cl)c2=O)OCO4)cc1	–	–	–	65.5	–	–
O=C(CSc1ncc2c(n1)-c1cc(Cl)ccc1N(Cc1ccccc1)S2(=O)=O)Nc1ccc(F)cc1F	–	–	–	–	–	–
CCC(C)NC(=O)c1ccc2c(c1)N(Cc1cccc(Cl)c1)C(=O)c1ccccc1S2=O (stereo not given)	–	–	–	–	–	–
CCOC(=O)c1cccc(NC(=O)/C=C/c2ccc([N+](=O)[O-])cc2)c1	-44	–	–	–	–	–
CC(N)CC(C)(C)c1ccccc1 (stereo not given)	·	·	–	·	·	·
Cc1[nH]c2c(Br)cccc2c1[C@H]1[C@@H](CC#N)C1(C)C	–	–	–	–	32.2	–
Cc1oc(-c2nc(C#N)c(NCCN(C)C)o2)cc1S(=O)(=O)N(C)Cc1ccccc1	·	·	–	·	·	·
COc1cccc(CN2CC(C(=O)NCCc3ccc(C)o3)CCC2=O)c1 (stereo not given)	–	–	–	–	–	–
COc1ccccc1Oc1coc2cc(OCc3ccccc3Cl)ccc2c1=O	·	·	–	·	·	·
CCOC(=O)C1=C(C)Nc2ccccc2N=C1NC(=O)Cc1ccc(OC)cc1	-81.0	–	–	–	–	–
COC(=O)c1ccc(OC(=O)CN2C(=O)c3ccccc3C2=O)cc1	-34.2	–	–	–	–	–
COc1cccc(NC(=O)N2CCCCCC2)c1	–	–	–	–	–	–
COc1ccccc1NC(=O)CN1CCN(c2ccccc2OC)CC1	–	–	–	–	–	–
CCOc1ccc(S(=O)(=O)Nc2cccc(C(=O)NCC(c3ccccc3)N(C)C)c2)cc1 (stereo not given)	–	–	–	35	–	–
CC1(C)CC(=O)C2=C(C1)Nc1ccccc1N1C(=O)c3ccccc3C21 (stereo not given)	-42.3	–	–	–	–	–
CCOC(=O)N1CCN(C(=O)CSc2nc3c([nH]c4ccccc43)c(=O)n2CC)CC1	-35.9	–	–	–	–	–
CCOc1ccc(N(C)S(=O)(=O)c2ccc3c(c2)C(C)(C)C(=O)N3C)cc1	-36	–	–	–	–	–
COCCCn1c(=O)c2sccc2n(Cc2cccc(F)c2)c1=O	-36	–	–	–	–	–
Nc1nnnn1/N=C/c1cc(Cl)ccc1O	–	–	–	–	–	–
CCCOc1ccccc1C1C(C(=O)Nc2ccccc2)=C(C)Nc2nnnn21 (stereo not given)	–	–	–	39	49	–

Compound activity deposited in PubChem BioAssay by National Center for Advancing Translational Sciences (NCATS).
